As a reminder, the residual activity is the signal under treatment as a percentage of the control signal.

For assay [1], the target named is T1, Ephrin type-B receptor 1 (Homo sapiens) (UniProt P54762).
T1 sequence (whole entry): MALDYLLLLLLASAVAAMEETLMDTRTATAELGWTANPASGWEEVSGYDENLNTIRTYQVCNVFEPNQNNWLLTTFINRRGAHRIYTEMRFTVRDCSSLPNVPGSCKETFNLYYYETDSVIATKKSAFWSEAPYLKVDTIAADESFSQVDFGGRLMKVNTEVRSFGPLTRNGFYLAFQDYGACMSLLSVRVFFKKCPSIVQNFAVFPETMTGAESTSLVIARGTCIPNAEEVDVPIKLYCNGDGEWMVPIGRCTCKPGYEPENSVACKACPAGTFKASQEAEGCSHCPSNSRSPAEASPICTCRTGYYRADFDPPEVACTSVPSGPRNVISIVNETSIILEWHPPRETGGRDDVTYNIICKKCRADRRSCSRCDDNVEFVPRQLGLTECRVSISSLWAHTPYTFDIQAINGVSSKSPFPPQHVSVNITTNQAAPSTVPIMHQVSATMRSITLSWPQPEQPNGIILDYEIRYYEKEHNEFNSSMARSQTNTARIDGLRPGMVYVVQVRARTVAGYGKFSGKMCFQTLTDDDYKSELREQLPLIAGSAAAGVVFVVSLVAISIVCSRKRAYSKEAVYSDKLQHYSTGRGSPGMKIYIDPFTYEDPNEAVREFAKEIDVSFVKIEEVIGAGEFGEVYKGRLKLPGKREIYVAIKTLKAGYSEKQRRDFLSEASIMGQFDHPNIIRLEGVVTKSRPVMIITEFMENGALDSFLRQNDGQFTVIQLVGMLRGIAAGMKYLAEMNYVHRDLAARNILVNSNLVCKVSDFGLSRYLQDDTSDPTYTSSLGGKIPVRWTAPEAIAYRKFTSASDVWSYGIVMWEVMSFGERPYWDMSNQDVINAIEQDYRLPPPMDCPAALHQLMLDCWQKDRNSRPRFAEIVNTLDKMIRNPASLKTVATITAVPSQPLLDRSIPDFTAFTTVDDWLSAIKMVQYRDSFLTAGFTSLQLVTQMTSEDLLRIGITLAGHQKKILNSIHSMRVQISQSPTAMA
Conditions: at 10 µM; call rule not given here.

The target in assay [2] is T2, Ephrin type-B receptor 2 (Homo sapiens) (UniProt P29323).
T2 sequence (whole entry): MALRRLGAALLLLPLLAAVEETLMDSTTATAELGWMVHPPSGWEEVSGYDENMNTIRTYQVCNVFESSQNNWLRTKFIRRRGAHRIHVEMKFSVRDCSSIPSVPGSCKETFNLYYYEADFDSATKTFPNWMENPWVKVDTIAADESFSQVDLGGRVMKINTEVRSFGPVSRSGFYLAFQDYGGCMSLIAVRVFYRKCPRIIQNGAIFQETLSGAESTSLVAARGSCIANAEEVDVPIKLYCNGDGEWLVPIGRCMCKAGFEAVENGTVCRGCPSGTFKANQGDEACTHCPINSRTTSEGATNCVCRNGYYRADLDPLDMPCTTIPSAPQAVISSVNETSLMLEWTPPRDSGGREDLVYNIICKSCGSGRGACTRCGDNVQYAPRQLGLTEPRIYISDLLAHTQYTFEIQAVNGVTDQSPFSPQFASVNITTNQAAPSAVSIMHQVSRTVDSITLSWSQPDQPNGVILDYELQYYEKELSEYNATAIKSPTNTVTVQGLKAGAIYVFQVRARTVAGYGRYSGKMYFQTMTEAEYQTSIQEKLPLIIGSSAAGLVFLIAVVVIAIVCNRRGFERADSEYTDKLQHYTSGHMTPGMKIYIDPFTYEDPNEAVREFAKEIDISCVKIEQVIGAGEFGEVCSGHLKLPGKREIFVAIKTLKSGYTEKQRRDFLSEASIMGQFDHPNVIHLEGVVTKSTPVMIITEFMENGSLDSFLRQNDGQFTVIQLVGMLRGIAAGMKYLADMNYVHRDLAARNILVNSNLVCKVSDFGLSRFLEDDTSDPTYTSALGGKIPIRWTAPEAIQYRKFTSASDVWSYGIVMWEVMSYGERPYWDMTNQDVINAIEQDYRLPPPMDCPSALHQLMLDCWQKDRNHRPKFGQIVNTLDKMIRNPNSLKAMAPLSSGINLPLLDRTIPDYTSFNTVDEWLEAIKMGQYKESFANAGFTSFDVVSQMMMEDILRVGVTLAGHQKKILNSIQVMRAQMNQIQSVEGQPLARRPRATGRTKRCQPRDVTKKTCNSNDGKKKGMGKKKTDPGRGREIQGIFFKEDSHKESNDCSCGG
The settings on record: at 1 µM.

The target in assay [3] is T2, Ephrin type-B receptor 2 (Homo sapiens). Conditions: at 10 µM.
In assay [4] the target is T3, Ephrin type-B receptor 3 (Homo sapiens) (UniProt P54753).
T3 sequence (whole entry): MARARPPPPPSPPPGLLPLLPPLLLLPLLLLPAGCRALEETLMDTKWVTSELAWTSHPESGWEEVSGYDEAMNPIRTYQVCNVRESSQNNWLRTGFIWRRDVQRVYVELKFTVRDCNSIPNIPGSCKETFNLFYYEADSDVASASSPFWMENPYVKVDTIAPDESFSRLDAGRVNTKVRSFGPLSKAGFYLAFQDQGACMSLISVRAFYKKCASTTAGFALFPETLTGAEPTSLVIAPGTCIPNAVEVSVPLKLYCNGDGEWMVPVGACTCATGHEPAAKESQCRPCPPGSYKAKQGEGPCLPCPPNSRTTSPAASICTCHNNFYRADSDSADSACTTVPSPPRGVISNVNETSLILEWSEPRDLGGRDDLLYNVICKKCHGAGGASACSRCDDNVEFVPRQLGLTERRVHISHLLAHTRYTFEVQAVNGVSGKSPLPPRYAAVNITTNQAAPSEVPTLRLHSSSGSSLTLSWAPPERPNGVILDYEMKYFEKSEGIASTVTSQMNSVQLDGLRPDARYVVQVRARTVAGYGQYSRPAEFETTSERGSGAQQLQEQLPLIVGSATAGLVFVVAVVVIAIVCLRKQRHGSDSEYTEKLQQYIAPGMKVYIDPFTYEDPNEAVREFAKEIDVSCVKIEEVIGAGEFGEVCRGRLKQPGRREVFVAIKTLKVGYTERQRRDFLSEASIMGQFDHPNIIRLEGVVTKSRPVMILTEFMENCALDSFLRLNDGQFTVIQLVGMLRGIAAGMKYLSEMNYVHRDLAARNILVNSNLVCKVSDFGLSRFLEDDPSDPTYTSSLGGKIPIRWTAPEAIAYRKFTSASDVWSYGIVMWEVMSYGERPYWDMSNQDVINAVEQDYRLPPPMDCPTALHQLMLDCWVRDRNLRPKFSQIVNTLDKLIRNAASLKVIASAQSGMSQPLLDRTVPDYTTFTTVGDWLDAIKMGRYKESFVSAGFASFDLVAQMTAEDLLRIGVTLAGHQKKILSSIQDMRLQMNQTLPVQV
The settings on record: at 1 µM.

In assay [5] the target is T3, Ephrin type-B receptor 3 (Homo sapiens). The settings on record: at 10 µM.
For assay [6], the target named is T4, Ephrin type-B receptor 4 (Homo sapiens) (UniProt P54760).
T4 sequence (whole entry): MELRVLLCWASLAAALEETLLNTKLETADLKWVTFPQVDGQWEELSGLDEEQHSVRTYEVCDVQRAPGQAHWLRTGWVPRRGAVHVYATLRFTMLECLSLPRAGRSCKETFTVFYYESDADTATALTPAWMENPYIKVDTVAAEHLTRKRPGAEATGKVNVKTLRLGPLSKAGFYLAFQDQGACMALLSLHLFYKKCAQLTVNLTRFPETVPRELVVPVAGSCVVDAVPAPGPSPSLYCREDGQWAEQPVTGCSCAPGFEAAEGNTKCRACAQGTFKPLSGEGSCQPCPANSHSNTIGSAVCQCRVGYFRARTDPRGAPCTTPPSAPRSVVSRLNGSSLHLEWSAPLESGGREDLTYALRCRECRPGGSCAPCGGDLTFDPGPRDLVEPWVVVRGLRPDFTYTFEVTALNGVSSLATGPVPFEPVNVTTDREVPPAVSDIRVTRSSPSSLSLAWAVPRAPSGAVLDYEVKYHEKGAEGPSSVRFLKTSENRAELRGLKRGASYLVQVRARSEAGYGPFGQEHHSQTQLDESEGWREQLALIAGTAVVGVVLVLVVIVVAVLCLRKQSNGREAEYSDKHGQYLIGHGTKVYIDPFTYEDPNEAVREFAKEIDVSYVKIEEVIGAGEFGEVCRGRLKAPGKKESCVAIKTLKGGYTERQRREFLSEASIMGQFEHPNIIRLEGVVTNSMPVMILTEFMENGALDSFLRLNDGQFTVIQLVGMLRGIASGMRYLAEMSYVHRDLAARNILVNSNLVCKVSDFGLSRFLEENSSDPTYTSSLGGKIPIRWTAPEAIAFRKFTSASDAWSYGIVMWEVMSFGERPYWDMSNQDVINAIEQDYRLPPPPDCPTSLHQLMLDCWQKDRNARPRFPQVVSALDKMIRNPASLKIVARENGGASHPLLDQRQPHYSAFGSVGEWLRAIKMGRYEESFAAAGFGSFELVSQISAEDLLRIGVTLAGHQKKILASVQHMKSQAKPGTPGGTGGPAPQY
The settings on record: at 1 µM.

The target of assay [7] is T4, Ephrin type-B receptor 4 (Homo sapiens). The settings on record: at 10 µM.
Assay [8] has as its target Receptor tyrosine-protein kinase erbB-4 (Homo sapiens) (UniProt Q15303). Conditions: at 1 µM.
For assay [9] the target is unchanged. The settings on record: at 10 µM.
Assay [10] addresses Focal adhesion kinase 1 (Homo sapiens) (UniProt Q05397). The settings on record: at 1 µM.

Chain of Receptor tyrosine-protein kinase erbB-4 (Homo sapiens) (Q15303 whole entry): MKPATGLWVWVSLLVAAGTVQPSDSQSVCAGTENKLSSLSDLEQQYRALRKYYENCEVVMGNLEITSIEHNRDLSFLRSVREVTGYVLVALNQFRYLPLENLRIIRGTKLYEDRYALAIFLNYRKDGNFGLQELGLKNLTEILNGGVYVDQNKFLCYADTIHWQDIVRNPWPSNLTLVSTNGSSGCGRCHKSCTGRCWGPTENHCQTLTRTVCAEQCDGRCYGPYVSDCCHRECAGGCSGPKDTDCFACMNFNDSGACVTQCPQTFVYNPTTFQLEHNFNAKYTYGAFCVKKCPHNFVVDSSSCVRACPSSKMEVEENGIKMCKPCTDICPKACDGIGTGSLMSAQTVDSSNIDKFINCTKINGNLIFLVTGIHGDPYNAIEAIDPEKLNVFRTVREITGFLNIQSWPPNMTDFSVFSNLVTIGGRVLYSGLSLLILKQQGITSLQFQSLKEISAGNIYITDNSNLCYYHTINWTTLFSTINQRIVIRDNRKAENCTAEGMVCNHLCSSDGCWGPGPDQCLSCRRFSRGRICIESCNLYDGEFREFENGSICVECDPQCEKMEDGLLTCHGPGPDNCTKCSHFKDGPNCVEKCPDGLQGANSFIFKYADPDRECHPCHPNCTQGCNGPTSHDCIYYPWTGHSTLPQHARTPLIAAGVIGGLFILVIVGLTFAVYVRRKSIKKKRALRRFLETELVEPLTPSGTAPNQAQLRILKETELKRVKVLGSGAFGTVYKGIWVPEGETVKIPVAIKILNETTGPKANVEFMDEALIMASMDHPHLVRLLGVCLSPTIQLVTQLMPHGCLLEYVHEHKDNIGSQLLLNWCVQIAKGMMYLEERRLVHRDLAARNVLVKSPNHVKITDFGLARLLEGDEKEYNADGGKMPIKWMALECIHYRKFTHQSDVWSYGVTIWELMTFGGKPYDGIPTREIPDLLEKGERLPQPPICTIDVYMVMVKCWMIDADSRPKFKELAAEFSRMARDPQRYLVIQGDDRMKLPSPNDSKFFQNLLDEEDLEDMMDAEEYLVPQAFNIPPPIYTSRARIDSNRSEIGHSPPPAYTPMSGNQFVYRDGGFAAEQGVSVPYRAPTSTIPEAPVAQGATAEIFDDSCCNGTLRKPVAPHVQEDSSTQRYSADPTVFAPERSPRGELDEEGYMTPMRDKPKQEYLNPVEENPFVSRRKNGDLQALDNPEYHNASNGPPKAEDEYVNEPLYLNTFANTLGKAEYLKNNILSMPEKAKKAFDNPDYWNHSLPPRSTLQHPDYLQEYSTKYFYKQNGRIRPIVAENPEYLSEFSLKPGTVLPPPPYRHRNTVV
Chain of Focal adhesion kinase 1 (Homo sapiens) (Q05397 2-1052 limits assumed): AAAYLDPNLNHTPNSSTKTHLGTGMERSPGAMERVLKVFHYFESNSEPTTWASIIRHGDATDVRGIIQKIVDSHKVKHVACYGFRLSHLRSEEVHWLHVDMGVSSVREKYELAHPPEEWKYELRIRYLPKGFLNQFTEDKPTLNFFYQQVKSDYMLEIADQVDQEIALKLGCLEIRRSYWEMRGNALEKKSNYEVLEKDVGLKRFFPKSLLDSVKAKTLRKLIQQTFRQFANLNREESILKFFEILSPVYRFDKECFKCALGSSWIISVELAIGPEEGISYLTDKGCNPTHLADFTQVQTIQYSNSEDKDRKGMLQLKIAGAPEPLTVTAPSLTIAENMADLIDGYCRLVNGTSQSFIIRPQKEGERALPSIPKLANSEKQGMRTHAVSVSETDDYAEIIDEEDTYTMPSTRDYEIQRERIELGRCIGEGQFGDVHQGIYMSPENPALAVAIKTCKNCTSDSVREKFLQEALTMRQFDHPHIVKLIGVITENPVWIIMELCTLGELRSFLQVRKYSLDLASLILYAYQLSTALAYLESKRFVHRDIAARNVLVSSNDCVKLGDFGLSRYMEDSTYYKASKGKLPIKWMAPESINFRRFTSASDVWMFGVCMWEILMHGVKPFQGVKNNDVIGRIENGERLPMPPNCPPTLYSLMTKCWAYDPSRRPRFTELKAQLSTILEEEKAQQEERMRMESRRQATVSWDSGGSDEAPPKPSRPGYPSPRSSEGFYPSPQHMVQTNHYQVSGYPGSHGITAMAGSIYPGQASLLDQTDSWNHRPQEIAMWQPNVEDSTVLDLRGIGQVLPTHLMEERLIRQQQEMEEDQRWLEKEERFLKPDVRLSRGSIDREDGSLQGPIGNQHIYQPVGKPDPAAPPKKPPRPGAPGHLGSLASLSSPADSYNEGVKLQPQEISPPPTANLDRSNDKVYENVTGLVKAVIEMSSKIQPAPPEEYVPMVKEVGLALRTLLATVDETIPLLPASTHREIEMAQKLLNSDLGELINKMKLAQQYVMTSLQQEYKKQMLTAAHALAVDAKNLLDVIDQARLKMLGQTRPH

As for `Cn1cnc2cc3c(Nc4cccc(Br)c4)ncnc3cc21`, the residual activity is 42% in assay [1]; 77% in assay [2]; 5% in [3]; 110% (inactive) in assay [4]; 123% in [5]; 31% in [6]. For the same compound, the residual activity was determined as 4% in assay [7], 72% in assay [8], 75% in assay [9] and 82% in assay [10].
